Bioassay records from PubChem BioAssay.
Only some compounds are listed: those with a hit (about 1.7% of all), similar ones and a draw of the others.
GALR2 antag – GALR2 antagonists in receptor-expressing cells, primary screen. Galanin receptor type 2 (Homo sapiens), O43603. antagonist mode. inhibition, % at 4 µM. 140,000 compounds, 0.39% hits. AID 828, 2007; in the data active = inhibition above about 27%;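 also: cells stimulated with galanin 1-16 at roughly its EC80; 0% = agonist challenge control and 100% = basal control without agonist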
Target sequence (O43603 whole entry, looked up): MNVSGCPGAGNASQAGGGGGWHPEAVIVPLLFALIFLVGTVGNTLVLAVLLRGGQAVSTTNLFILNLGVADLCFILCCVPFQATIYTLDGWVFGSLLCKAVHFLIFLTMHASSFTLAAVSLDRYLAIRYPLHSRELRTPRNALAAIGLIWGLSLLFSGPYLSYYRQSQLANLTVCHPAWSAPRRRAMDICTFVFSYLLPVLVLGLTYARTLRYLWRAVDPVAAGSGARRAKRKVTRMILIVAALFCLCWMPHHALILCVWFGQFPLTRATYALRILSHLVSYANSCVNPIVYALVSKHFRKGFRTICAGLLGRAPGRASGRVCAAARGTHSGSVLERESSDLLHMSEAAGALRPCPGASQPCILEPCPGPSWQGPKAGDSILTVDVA
S1P2 antag – human S1P2 receptor antagonists, primary screen, cell-based. Sphingosine 1-phosphate receptor 2 (Homo sapiens), O95136. cell-based S1P2 antagonist assay, inhibition at 5 uM. inhibition, % at 5 µM. 97,000 compounds, 0.21% hits. AID 736, 2007; in the data active = inhibition above about 45%;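 also: CRE beta-lactamase reporter cells expressing human S1P2 stimulated with S1P; 0% = agonist at EC80 alone and 100% = agonist plus reference antagonist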
GALR2 agonist – GALR2 receptor agonists, primary screen, cell-based; 140,000 compounds, 0.48% hits; GALR2-expressing cells, agonist activation read-out; activation, % (test concentration not listed); in the data active = activation above about 5%, passing the limit was not always enough;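 also: 0% = vehicle buffer wells and 100% = reference agonist at full effect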
MRP-1 activ – H69AR viability gain despite doxorubicin, primary screen, MRP-1 activator project, H69AR cells, CellTiter-Glo; viability rescue; viability increase, % at 10 µM; 140,000 compounds, 0.61% hits;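 active = viability gain under doxorubicin at or above a set limit, the compound median plus 3 SD, cut at about 4.7% in these data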;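 also: MRP-1 overexpressing cells given doxorubicin 25 µM after compound pretreatment; 18-22 h compound pretreatment then 72 h with doxorubicin before readout; 0% = doxorubicin-only wells and 100% = vehicle-treated cells without doxorubicin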
MRP resist rev – reversal of MRP1-mediated doxorubicin resistance, primary screen, H69AR cells, doxorubicin co-treatment | differential viability (reversal), % at 10 µM | 85,000 compounds, 0.04% hits | H69AR cells + 2 uM doxorubicin, CellTiter-Glo, 72 h | AID 602, 2007;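 active = viability drop by adding the cancer drug above about 55%, with treated viability meeting a 40% cutoff, limit read from the data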;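 also: viability without doxorubicin minus viability with 2 µM doxorubicin for each compound; larger differential means the compound sensitizes cells more to doxorubicin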
S1P2 agonist – S1P2 receptor agonists, primary screen, cell-based | activation, % at 4.5 µM | AID 729, 2007 | S1P2-expressing cell line, agonist reporter read-out | Sphingosine 1-phosphate receptor 2 (Homo sapiens), O95136 | 97,000 compounds, 0.46% hits; in the data active = activation above about 16%;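 also: 0% = vehicle low control and 100% = maximal reference agonist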
The depositor's hits bear a star; . = no result shown.

SMILES	GALR2 antag	S1P2 antag	GALR2 agonist	MRP-1 activ	MRP resist rev	S1P2 agonist
COc1ccccc1NC(=S)N1CCN(Cc2ccc3c(c2)OCO3)CC1	-18	.	-1	-3	.	.
Cc1cc(CNC(=O)C(C)Cc2ccccc2)nn1C (configuration not stated)	5	.	-1	-2	.	.
COc1cc(/C=N/Nc2nc(Nc3ccccc3)nc(-n3nc(C)cc3C)n2)cc(OC)c1OC	7	.	8.1*	-3	.	.
CCOc1c(Cl)cc(CNCC(C)C)cc1Cl	-6	-5	-3	0	24	-3
Cc1ccc(S(=O)(=O)c2cc3c(=O)n4ccccc4nc3n(CC3CCCO3)c2=N)cc1 (configuration not stated)	7	-38	-3	.	-4	-1
Cc1cc(-n2c(=O)c(C#N)cc3c(=O)n4cccc(C)c4nc32)no1	-7	.	19*	0	5	.
CCN1C(=C2C(=O)c3ccccc3C2=O)C=Cc2ccccc21	-4	-14	-1	-3	-13	-5
Cc1cc2n(n1)C(c1ccccc1)CC(c1ccc(Br)cc1)=N2 (configuration not stated)	5	.	0	5.5*	.	.
COc1cc2c(cc1OC)-c1cc(NC3CCCC3)nc(=O)n1CC2	-7	-35	0	-1	3	24*
C=C(Cl)COc1ccc2c(CCCC)cc(=O)oc2c1	3	-17	0	6.2*	18	-2
O=C(CN1C(=O)/C(=C/c2ccccc2)SC1=S)Nc1ncc(Cc2ccccc2)s1	-14	-22	0	5.3*	.	-2
COc1cc(/C=N/Nc2nc(Nc3ccc(C)cc3)nc(-n3nc(C)cc3C)n2)cc(OC)c1OC	7	47*	6	-1	.	-1
CCN(CC)S(=O)(=O)c1ccc(Oc2ccc(S(=O)(=O)N(CC)CC)cc2)cc1	6	72*	-1	-2	6	-4
CCn1cc(CNC(=O)c2c(-c3c(Cl)cccc3Cl)noc2C)c(C)n1	12	.	1	-2	.	.
CCOC(=O)c1sc(-c2ccc(F)cc2)cc1NC(=O)Nc1ccccc1OC	0	.	0	9.0*	.	.
COc1ccc(/C=C/C(=O)Nc2ccc(OC)nc2)cc1	8	.	-1	-2	.	.
CCOC(=O)c1cc2ccc(OC(=O)c3ccco3)cc2oc1=O	-78	-243	209*	-2	.	150*
O=C(COc1ccc(Cl)cc1)NCc1nnc2c3ccccc3c(-c3ccccc3)nn12	4	.	1	5.0*	.	.
COc1ccc2c(=O)c(-c3ccc4c(c3)OCO4)coc2c1	-5	.	-1	-2	.	.
C=CCOC(=O)C(C#N)c1nc2ccccc2nc1N1CCN(c2ccccc2OCC)CC1 (configuration not stated)	2	.	0	5.2*	5	.
CC(C)OCCCNC(=O)c1c(N)n(/N=C/c2cccs2)c2nc3ccccc3nc12	-18	-28	3	-1	.	18*
CCNc1nc(NCC)n2c(SC(C(=O)Nc3cc(C)ccc3OC)c3ccccc3)nnc2n1 (configuration not stated)	8	.	-1	-3	.	.
COc1ccc(C(C)NC(=O)C2C(=O)NC3(C)CC2c2ccccc2O3)cc1 (configuration not stated)	5	-5	-1	-3	11	-5
CCOC(=O)CCS(=O)(=O)c1nc(-c2ccccc2)cc(C(F)(F)F)n1	19	-11	3	-3	0	0
Cn1c(SCC(=O)NNC(=O)Cc2ccccc2)nnc1-c1ccccc1	-12	.	0	-1	.	.
SMILES	GALR2 antag	S1P2 antag	GALR2 agonist	MRP-1 activ	MRP resist rev	S1P2 agonist
Fc1cccc(-c2cc3nc(-c4ccccc4)cc(N4CCC5(CC4)OCCO5)n3n2)c1	7	-17	-1	6.1*	12	-4
Cc1cccc(-n2ncc3c(N4CCCC4)ncnc32)c1	12	0	0	-1	-15	-5
O=c1oc2ccccc2cc1-c1ccc(O)cc1O	5	.	-1	-2	.	.
Cc1cccc(-n2ncc3c(N4CC(C)CC(C)C4)ncnc32)c1 (configuration not stated)	4	0	-2	5.3*	-6	0
COC(=O)c1ccc2c(c1)C(C)(C)C(/C=C/c1ccc(OC)c(OC)c1OC)=[N+]2C	-7	48*	0	-6	-1	-10
Cc1nc(N2CCN(Cc3ccccc3)CC2)nc2c1C(=O)CC(c1ccco1)C2 (configuration not stated)	-11	-16	0	5.6*	8	-7
CCOC(=O)c1cc2c(=O)n3ccccc3nc2n(CC2CCCO2)c1=NC(C)=O (configuration not stated)	-20	-46	24*	.	3	26*
Oc1c(C=Nc2cccnc2)sc2ccccc12	10	7	0	-3	2	-2
C=C(C)CNC(=S)N/N=C1\CCCCc2ccccc21	6	.	6.1*	-2	.	.
N#Cc1nc(COc2ccc(Br)cc2)oc1NCCN1CCOCC1	9	21	-2	7.7*	.	-4
O=c1cc(CNc2ccc(Br)cc2)nc2sccn12	8	.	-1	8.7*	.	.
Oc1cc(NCc2cccnc2)ccc1-c1nc2ccccc2o1	-6	11	-3	5.0*	9	-3
Cc1ccc(CSCC(=O)NN=C2CCN(C)CC2)cc1	-4	.	0	-1	.	.
N=c1c(C(=O)NCc2ccco2)cc2c(=O)n3ccccc3nc2n1Cc1ccccc1	5	2	4	-5	-10	14
CCn1c2ccccc2c2cc(NC(=O)CSc3nnc(-c4ccc(OC)cc4)n3N)ccc21	9	30	5.2*	-3	-11	-11
CC(C)(C)SCCNC(=O)Nc1ccccc1	10	.	-1	-2	.	.
C[C@@H]1C[C@H]2[C@@H]3C[C@H](F)C4=CC(=O)C=C[C@]4(C)[C@@]3(F)[C@@H](O)C[C@]2(C)[C@@]1(O)C(=O)COC(=O)C(C)(C)C	-21	.	2	4	-11	.
N=c1c(-c2nc3ccccc3[nH]2)cc(C(=O)c2cccs2)nn1-c1ccc(Cl)cc1	3	-29	-2	.	-1	30*
CC(C)(C)c1cc(Br)ccc1OCC(=O)Nc1ncn[nH]1	-11	12	-1	6.2*	8	-3
Cn1c(=N)c(S(=O)(=O)c2ccccc2)cc2c(=O)n3ccccc3nc21	-9	-57	3	-4	30	22*
CS(=O)(=O)c1ccc2nc(NC(=O)Nc3ccc(Cl)c(Cl)c3)sc2c1	0	.	-1	-2	.	.
Cc1cc(C)n2cc(CSc3nnc(-c4ccccc4)o3)nc2n1	-1	-23	-2	-1	1	4
COC(=O)c1ccc(OC)c(CSc2nnc(COc3ccccc3)o2)c1	-9	2	-2	1	11	-4
COc1ccc(-c2cc(-c3cc(OC)ccc3O)[nH]n2)cc1	12	-15	-3	-2	-24	-5
CCCNC(=O)c1c(N)n(-c2cccc(OC)c2)c2nc3ccccc3nc12	-5	-29	18*	-6	-22	21*
Cc1ccc(CN2CCc3c(OCc4ccc(F)cc4)cccc3C2=O)cc1	-1	.	-2	1	.	.
O=C(CSc1ccccc1)Nc1ccc(-c2nc3ccccc3[nH]2)cc1	-5	.	-1	-3	.	.
CCOC(=O)C1CCCN(c2c(Nc3cccc(C)c3)c(=O)c2=O)C1 (configuration not stated)	-2	5	6	-2	18	-1
